PNC assembly inh: High Content Assay for Compounds that inhibit the Assembly of the Perinucleolar Compartment | PC3M PTB-GFP, PNC prevalence imaging, 16 h; hits give low values | activity change (PNC), negative = inhibition, % at 10 µM | 140,000 compounds, 3.1% hits;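 active = readout at or below -70, meaning at least 70% loss of cells showing the perinucleolar compartment, a nuclear body marking cancer cells; inconclusive = readout between -30 and a set limit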
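PC3M cells stably expressing PTB-GFP, 750–1000 cells/well, treated 16 h at 37 °C with compound (23 nl of library stock), in duplicate. After paraformaldehyde fixation and Hoechst stain, imaged at 20x; PNC prevalence scored by image analysis.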
IMPase Li cell: qHTS Assay for Identifying the Cell-Membrane Permeable IMPase Inhibitors: Potentiation with Lithium; CHO-M1 cells, IP1 TR-FRET (IP-One), carbachol + lithium; Potency, µM (doses to about 59.4 µM), usual class: inhibitors; 210,000 compounds, 0.35% hits; active = well fitted inhibition curve with a large enough effect; inconclusive = small, poorly fitted or top-dose-only effect; inactive = no such curve, though single readings can be large or run the other way;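 also: IP1 builds up when IMPase is blocked and the TR-FRET signal falls; nearly all actives have a fitted effect of over 50% in size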
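Test compounds were applied to CHO-M1 cells previously cultured for 16–30 h at 2000 per well. A small lithium amount accompanied them; after 30 min at 37C, IP1 was quantified by TR-FRET.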
HPGD inh: qHTS Assay for Inhibitors of HPGD (15-Hydroxyprostaglandin Dehydrogenase); Potency, µM, hits mostly inhibitors; purified HPGD, NADH fluorescence kinetic, PGE2 substrate; 15-hydroxyprostaglandin dehydrogenase [NAD(+)] (Homo sapiens), P15428; 150,000 compounds, 4.3% hits; AID 894, 2007
Target sequence (P15428 whole entry, looked up): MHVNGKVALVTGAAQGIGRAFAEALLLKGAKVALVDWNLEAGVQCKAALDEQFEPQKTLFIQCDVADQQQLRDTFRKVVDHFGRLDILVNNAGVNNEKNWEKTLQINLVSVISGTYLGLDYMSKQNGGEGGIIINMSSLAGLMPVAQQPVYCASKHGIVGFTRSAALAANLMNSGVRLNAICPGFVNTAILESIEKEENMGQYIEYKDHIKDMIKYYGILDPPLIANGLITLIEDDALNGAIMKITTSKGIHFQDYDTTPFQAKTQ
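20 nM HPGD preincubated 15 min at room temperature with compound in 50 mM Tris-HCl pH 8, 0.01% Tween 20. Started with 1 mM NAD+ and 30 uM prostaglandin E2; NADH fluorescence (360/450 nm) read 5 times over 30-s intervals, last minus first.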
ALDH1A1 inh: qHTS Assay for Inhibitors of Aldehyde Dehydrogenase 1 (ALDH1A1); AID 1030, 2008; Potency, µM (top dose mostly 75.3 µM), actives largely listed as inhibitors; Purified ALDH1A1, NADH fluorescence, propionaldehyde substrate; Aldehyde dehydrogenase 1A1 (Homo sapiens), P00352; 220,000 compounds, 7.3% hits
IMPase inh: qHTS Assay for Identifying the Cell-Membrane Permeable IMPase Inhibitors. Inositol monophosphatase 1 (Rattus norvegicus), P97697. CHO-M1 cells, IP1 accumulation, HTRF TR-FRET ratio. inhibition (IP1 accumulation), % at 46.1 µM. 120,000 tested, under 10 active. AID 901, 2007; active = well fitted curve in the direction sought with a large enough effect in the signal ratio, not every such curve was filed as active; inconclusive = small, poorly fitted or top-dose-only effect, or a change in a side signal; inactive = no such curve, though single readings can be large or run the other way; the % refers to the signal ratio;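 also: cells stimulated with carbachol in lithium chloride buffer; higher means more IMPase inhibition seen as more IP1 and lower FRET ratio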
Target sequence (P97697 whole entry, looked up): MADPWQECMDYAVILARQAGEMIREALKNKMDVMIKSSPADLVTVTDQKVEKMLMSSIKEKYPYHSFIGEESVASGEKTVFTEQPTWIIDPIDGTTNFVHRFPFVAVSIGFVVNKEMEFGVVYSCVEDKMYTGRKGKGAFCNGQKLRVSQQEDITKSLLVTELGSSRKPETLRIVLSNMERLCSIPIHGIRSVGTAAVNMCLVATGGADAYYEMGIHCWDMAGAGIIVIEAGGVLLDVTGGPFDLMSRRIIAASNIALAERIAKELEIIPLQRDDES
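Carbachol-driven Gq signalling in CHO-M1 cells (2000/well) generates IP1. Compounds that block IMPase raise IP1 and so reduce the FRET signal from Eu-anti-IP1 and d2-IP1 after a 10 min room-temperature lysis.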
Numbers stand for hits; [ ] = remark or other dose. The list is not random: actives were taken first. Their share in the collection is about 11%. Unless noted, calls follow the shape of the dose curve; as a rule, active = well fitted inhibition curve with a large enough effect (not every such curve was filed as active); inconclusive = small, poorly fitted or top-dose-only effect, or another doubt; inactive = no such curve, though single readings can be large or run the other way.

`CC(=O)N1CCN(c2ccc(S(=O)(=O)NCCN(C(C)C)C(C)C)cc2[N+](=O)[O-])CC1` gave PNC assembly inh -104.8, IMPase Li cell inactive, HPGD inh inactive and ALDH1A1 inh inactive.
For Cc1cc(C)nc(SCc2ccc(C(=O)N/N=C3\CC(C)CC(C)(C)C3)cc2)n1 (stereo not given) the results were PNC assembly inh inactive, ALDH1A1 inh 7.9µM and IMPase inh inactive.
O=C(NCc1cccnc1)c1cccc(C(F)(F)F)c1 was read as PNC assembly inh -94.1, IMPase Li cell inactive, HPGD inh inactive, ALDH1A1 inh inactive and IMPase inh inactive[1.84 µM].
`CCCNC(=O)CNC(=S)N(Cc1ccccc1F)C1CCCCC1` gave IMPase Li cell inactive and ALDH1A1 inh 10µM.
For COc1ccc(OCc2nnc(SCC(=O)c3c(N)n(C)c(=O)n(C)c3=O)n2-c2ccccc2F)cc1 the results were IMPase Li cell inactive and ALDH1A1 inh inactive.
CN(C)C=NC(=O)c1cc(C(=O)c2ccc(Cl)cc2)c[nH]1 was read as IMPase Li cell inactive and ALDH1A1 inh inactive.
Screening Cc1ccc2[nH]c(=O)c(CN(CCCN3CCOCC3)C(=O)Nc3cccc(Cl)c3)cc2c1 returned PNC assembly inh inconclusive, IMPase Li cell inactive, HPGD inh inactive and ALDH1A1 inh inactive.
For O=C(CSc1cccc[n+]1[O-])Nc1cc(S(=O)(=O)N2CCOCC2)ccc1Cl the results were PNC assembly inh -88, IMPase Li cell inactive, HPGD inh inactive and ALDH1A1 inh inactive.
For O=C(NCc1cn2ccsc2n1)c1cccc(C(F)(F)F)c1 the results were PNC assembly inh inactive, IMPase Li cell inactive, HPGD inh inactive, ALDH1A1 inh inactive and IMPase inh inactive.
For O=C(c1cccc(F)c1)N1CCN(C(=O)c2nn3cccnc3c2Cl)CC1 the results were PNC assembly inh inactive, IMPase Li cell inactive, HPGD inh inactive, ALDH1A1 inh 20µM and IMPase inh inactive.
`COc1ccccc1Nc1nc(C)cs1` gave PNC assembly inh inconclusive, IMPase Li cell inactive, HPGD inh inactive, ALDH1A1 inh 18µM and IMPase inh inactive.
CC1(C)CC(=O)C(C=NCCN2CCN(C3CC(=O)N(c4ccc(Br)cc4)C3=O)CC2)=C(O)C1 (stereo not given) was read as IMPase Li cell inactive and ALDH1A1 inh 28µM.
Screening COc1ccc(OCc2nn3c(-c4ccco4)nnc3s2)cc1 returned PNC assembly inh inconclusive, ALDH1A1 inh 32µM and IMPase inh inactive.
`COC(=O)[C@@H]1C[C@@]2(O)[C@H](O)[C@H](O)[C@H](O)C[C@H]2N1Cc1c(F)cccc1Cl` gave IMPase Li cell inactive, HPGD inh inactive and ALDH1A1 inh inconclusive.
`CCCN1C(=O)C(Cc2nc3ccccc3c(=O)n2C)c2ccccc21` (stereo not given) gave PNC assembly inh inactive, IMPase Li cell inactive, HPGD inh inactive, ALDH1A1 inh 0.282µM and IMPase inh inactive.
`CCOC(=O)CSc1nc(N)c(C#N)c(-c2ccc(OC)cc2)c1C#N` gave PNC assembly inh inactive, ALDH1A1 inh inconclusive and IMPase inh inconclusive.
For Cc1ccc(CSc2nc3c(c(=O)[nH]c(=O)n3C)n2CCC(C)C)cc1 the results were PNC assembly inh inactive, IMPase Li cell inactive, HPGD inh inactive, ALDH1A1 inh inconclusive and IMPase inh inactive.
For Cc1[nH]n(C(N)=S)c(=O)c1N=Nc1ccc(S(=O)(=O)N2CCCCCC2)cc1 the results were PNC assembly inh inactive, IMPase Li cell inactive, HPGD inh 15.8µM, ALDH1A1 inh 11.2µM and IMPase inh inactive.
For Cn1c2c(c(=O)n(C)c1=O)C(c1ccc(Cl)cc1)C(C#N)=C(N)O2 (stereo not given) the results were PNC assembly inh inactive, IMPase Li cell inactive, HPGD inh inactive and ALDH1A1 inh inconclusive.
Screening CN(C1CCCC1)C1CCN(C(=S)Nc2cc(F)cc(F)c2)CC1 returned IMPase Li cell inactive and ALDH1A1 inh inactive.
`S=C(S)NCCCn1ccnc1` gave IMPase Li cell inactive, HPGD inh inactive and ALDH1A1 inh inactive[13.5 µM].
Screening CN1CCN(c2nc3c(c(=O)[nH]c(=O)n3C)n2CCCSc2ncccn2)CC1 returned PNC assembly inh inconclusive, IMPase Li cell inactive, HPGD inh inactive, ALDH1A1 inh inconclusive and IMPase inh inactive.
`COc1ccc(OC)c(-n2c(SCC(N)=O)nnc2-c2c[nH]c3ccccc23)c1` gave PNC assembly inh inactive, IMPase Li cell inactive, HPGD inh inactive, ALDH1A1 inh inactive and IMPase inh inactive.
`CCc1cc(-c2n[nH]c(C)c2-c2ccc3c(c2)OCCO3)c(O)cc1O` gave IMPase Li cell inactive, HPGD inh inactive and ALDH1A1 inh inactive.
`CN1CCN(c2ncc3nc(-c4ccccc4)c(=O)n(Cc4ccc(F)cc4)c3n2)CC1` gave IMPase Li cell inactive, HPGD inh inactive and ALDH1A1 inh inconclusive.
`CCN1C(=O)C(Cc2nc3ccccc3c(=O)n2C)c2ccccc21` (stereo not given) gave PNC assembly inh inactive, IMPase Li cell inactive, HPGD inh inactive, ALDH1A1 inh inconclusive and IMPase inh inactive.
For Cc1ccc(Cl)cc1Nc1nc(-c2sc(NC(=O)c3ccccc3)nc2C)cs1 the results were PNC assembly inh inactive, IMPase Li cell inactive, HPGD inh inconclusive, ALDH1A1 inh 20µM and IMPase inh inactive.
`CC(Sc1nnc(NC2CCCCC2)s1)C(=O)Nc1ccc2c(c1)C(=O)c1ccccc1C2=O` (stereo not given) gave PNC assembly inh inactive, IMPase Li cell inactive, HPGD inh inconclusive and ALDH1A1 inh 25.1µM.
`O=C(NCc1ccncc1)C12CC3CC(CC(C3)C1)C2` gave PNC assembly inh inactive, IMPase Li cell inactive, HPGD inh inactive, ALDH1A1 inh inconclusive and IMPase inh inactive.
S=C1NCCOCCOCCNC(=S)N2CCOCCOCCN1CCOCCOCC2 was read as IMPase Li cell inactive and ALDH1A1 inh inactive.
`COc1cccc(NC(=O)C(OC(=O)c2ccc([N+](=O)[O-])o2)c2ccccc2)c1` (stereo not given) gave PNC assembly inh inactive, IMPase Li cell inactive, HPGD inh inactive and ALDH1A1 inh 22µM.
For O=C(c1ccc(-c2ccccc2)cc1)N1CCN(C(=O)c2ccco2)CC1 the results were PNC assembly inh inconclusive, IMPase Li cell inactive, HPGD inh inactive, ALDH1A1 inh inconclusive and IMPase inh inactive.
Screening COc1cc2cc(C(=O)O)[nH]c2c(OC)c1OC returned PNC assembly inh -97, IMPase Li cell inactive, HPGD inh inconclusive, ALDH1A1 inh inconclusive and IMPase inh inactive.
Screening O=C1C=C(c2cccs2)C[C@H](c2ccccc2)[C@H]1n1nnc([N+](=O)[O-])n1 returned PNC assembly inh inconclusive, IMPase Li cell inactive, HPGD inh inactive, ALDH1A1 inh 7.9µM and IMPase inh inactive.
Screening CCC(C)NC(=O)C1c2ccccc2C(=O)N1Cc1ccccc1OC (stereo not given) returned PNC assembly inh inactive, IMPase Li cell inactive, HPGD inh inactive, ALDH1A1 inh inactive and IMPase inh inactive.
`CCC(c1nnnn1CC1CCCO1)N(CCCO)Cc1cc2cccc(C)c2[nH]c1=O` (stereo not given) gave PNC assembly inh inactive, IMPase Li cell inactive, HPGD inh inactive, ALDH1A1 inh inconclusive and IMPase inh inactive.

Screening results as filed in PubChem.
